High-throughput results as filed in PubChem BioAssay.
In the library only some 2.9% were active in any assay of this set; here they are far more common.
POLB inh: blocks human DNA polymerase beta activity; Pol beta primer extension/strand displacement, fluorescence kinetic; Potency, µM (doses to about 114 µM), usual class: inhibitors; actives 1.3% (n = 340,000)
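Kinetic readout of DNA synthesis with strand displacement by Pol beta. Compound and 10 nM enzyme sit 15 min at room temperature; 50 nM substrate starts the reaction, read immediately and at 10 min.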
PI5P4Ka inh: blocks human PI5P4K alpha kinase activity | actives 1.2% (n = 330,000) | max response, % | PI5P4Kalpha enzyme, ADP-Glo luminescence, 60 min; stronger effect = lower value | AID 652105 | P48426; active = max response of -50% or lower; inconclusive = between -30% and -50%; inactive = -30% or higher; note: value at the top dose of about 77 µM
Target sequence (P48426 whole entry, looked up): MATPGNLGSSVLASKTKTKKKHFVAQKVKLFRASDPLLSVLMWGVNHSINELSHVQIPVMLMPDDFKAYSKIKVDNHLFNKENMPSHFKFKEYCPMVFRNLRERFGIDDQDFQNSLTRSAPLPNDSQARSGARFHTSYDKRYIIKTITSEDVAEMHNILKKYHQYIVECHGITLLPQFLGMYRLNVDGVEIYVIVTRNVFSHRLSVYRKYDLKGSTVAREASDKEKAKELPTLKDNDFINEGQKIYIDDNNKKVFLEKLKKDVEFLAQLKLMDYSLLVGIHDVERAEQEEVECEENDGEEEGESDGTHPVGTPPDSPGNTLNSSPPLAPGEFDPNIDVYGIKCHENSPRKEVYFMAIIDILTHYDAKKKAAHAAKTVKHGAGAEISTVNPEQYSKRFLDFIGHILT
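Controls without substrate or without enzyme flank wells where PI5P4Kalpha converts substrate using 5 microM ATP (final). Incubation lasts 60 minutes at room temperature; ADP formed is read by ADP-Glo luminescence.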
POLK inh: DNA polymerase kappa (human) inhibition | purified Pol kappa, fluorescent DNA synthesis assay, 10 min | Q9UBT6 | AID 588579 | actives 0.53% (n = 400,000) | Potency, µM (series often up to 107 µM), actives largely listed as inhibitors
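Enzyme at 10 nM met test compounds for 15 min at room temperature. Substrate addition (50 nM final) began the reaction, which was monitored by fluorescence at 0 and 10 min.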
Pol iota inh: DNA polymerase iota (human) inhibition. Potency, µM (series often up to 115 µM), most hits filed as inhibitors. AID 588590. Q9UNA4. Pol iota fluorescent replication assay, 10 min. actives 1% (n = 390,000)
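Fluorescent replication assay read twice, at 0 min and 10 min after adding 50 nM (final) substrate. Enzyme (10 nM) and compounds were first incubated 15 min at room temperature; enzyme-free buffer wells were negative controls.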
Pol eta inh: DNA polymerase eta (human) inhibition; actives 1.2% (n = 390,000); recombinant Pol eta, fluorescent DNA replication assay; Q9Y253; Potency, µM (highest dose often 114 µM), actives largely listed as inhibitors
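Pol eta at 10 nM preincubated with compounds 15 min at room temperature; reaction started with fluorescent substrate (50 nM final) and read kinetically at 0 and 10 min.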
ALOX12 inh: ALOX12 (human) lipoxygenase inhibition; purified 12hLO, xylenol orange hydroperoxide absorbance; P18054; Potency, µM (doses to about 108 µM), actives largely listed as inhibitors; actives 1.1% (n = 580,000)
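Purified human 12hLO at 150 nM in 25 mM Hepes, 0.01% Triton X-100, pH 7.0, preincubated 15 min at room temperature with compound. Reaction started with 40 uM arachidonic acid, 30 min at room temperature. Hydroperoxide measured by Fe-xylenol orange, 573/405 nm absorbance ratio.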
ADP-Glo counter: ADP-Glo luciferase interference, PI5P4K counter-screen; Potency, µM (highest dose often 76.9 µM), hits mostly inhibitors; ADP-Glo detection counter-screen, luciferase luminescence, no enzyme; shares compounds with PI5P4Ka inh; 1,100 tested, under 10 active; AID 743285
A number is an active result; - = inactive; ? = inconclusive; . = no result given. Unless noted, calls come from the whole dose curve; as a rule, active = well fitted curve in the direction sought with a large enough effect; inconclusive = small, poorly fitted or top-dose-only effect, or another doubt; inactive = no such curve, though single readings can be large; an effect the other way counts as inactive or inconclusive.

SMILES | POLB inh | PI5P4Ka inh | POLK inh | Pol iota inh | Pol eta inh | ALOX12 inh | ADP-Glo counter
O=C(O)c1cccc(-n2cc(-c3cccc(C(F)(F)F)c3)cn2)c1 | - | -62 | - | ? | - | - | -
Cc1nc2ccc(C(=O)NCCCN3CCCCC3)cc2nc1C | . | . | . | . | . | - | .
N#Cc1nc(-c2cccs2)oc1N1CCN(C(=O)c2ccccc2Cl)CC1 | . | . | . | . | . | - | .
Cc1cc(NS(=O)(=O)c2ccc(NC(=O)COc3ccc(Br)cc3)cc2)nc(C)n1 | - | -54.3 | - | - | - | - | -
COc1ccc2c(Cl)c(C(=O)OCC(=O)Nc3ccccc3F)sc2c1Cl | . | . | . | . | . | - | .
CCOC(=O)C1CCCN(C(=O)c2ccc(F)c(C)c2)CC1 (centres undefined) | . | ? | . | . | . | - | -
NC(=O)c1ccsc1NC(=O)COC(=O)c1cnccn1 | . | -63 | ? | 79µM | ? | - | -
CC(C)CSC1=NSC2=NC(=O)/C(=C\c3ccccc3)C(=N)N12 | - | - | - | ? | - | - | .
CCCN(Cc1cc(OC)c(OC)c(OC)c1)Cc1cc(=O)n2cc(C)sc2n1 | . | . | . | . | . | - | .
CCCCCNC(=O)C(c1cc2ccccc2o1)n1c(=O)c(-c2ccco2)nc2ccccc21 (centres undefined) | . | -108.3 | . | . | . | 39.8µM | -
NC(Cc1ccc(C(F)(F)F)cc1)c1csc(NC(=O)Nc2ccccc2)n1 (centres undefined) | . | -56.0 | . | . | . | ? | -
O=C(CCn1nnc2ccccc21)Nc1nnc(Cc2ccccc2)s1 | ? | -53 | - | ? | ? | - | -
COc1cccc(OCCn2cc(C(=O)c3ccco3)c3ccccc32)c1 | - | . | - | - | - | - | .
COCc1cc(N2CCCCC2)nc(-c2ccccc2)n1 | - | -74.1 | - | - | - | - | -
O=C(N/N=C\c1cccs1)c1ccccn1 | . | . | . | . | . | - | .
O=C1CC(C(=O)Nc2ccc(C(=O)O)cc2)C(c2ccccc2)O1 (centres undefined) | - | - | - | - | - | - | .
COC(=O)c1ccc2nc(CO[C@H]3CN(Cc4ccc5ccccc5n4)C[C@H]3F)[nH]c2c1 | . | . | . | . | . | - | .
COc1cc(-c2csc(-c3c(C)c(C)nn(C)c3=O)n2)ccc1OC(F)F | . | . | . | . | . | - | .
COc1ccc(/C=C2\C(=N)N3N=C(CC(=O)N4CCOCC4)SC3=NC2=O)cc1 | - | - | - | ? | - | - | .
COCCN1C(=O)Cc2c1nc(N)c1c(N)nc(N3CCN(c4ccc(F)cc4)CC3)c(C#N)c21 | - | ? | - | ? | - | - | .
CC(C)CN(CCNC(=O)COCc1cc(-c2cccs2)on1)CC(C)C | . | . | . | . | . | - | .
CCNC(=O)NC1=C(C#N)C(C)(C)Cc2ccccc21 | . | . | . | . | . | - | .
Cc1ccc(CN(C)c2cc(C(=O)N3CCOCC3)c3ccccc3n2)cc1 | . | . | . | . | . | - | .
CCCCCCCCN1C(=O)[C@H](CC(=O)NCc2ccc(C)o2)C[C@@]2(C(=O)OC)CC(C)(C)CC=C12 | . | -51 | . | . | . | 40µM | -
Cc1cccc(C(=O)N2CCC(c3nc(C4CC4)n[nH]3)CC2)c1C | . | . | . | . | . | - | .
SMILES | POLB inh | PI5P4Ka inh | POLK inh | Pol iota inh | Pol eta inh | ALOX12 inh | ADP-Glo counter
NC(=O)c1ccsc1NC(=O)COC(=O)c1ccccn1 | . | -52 | ? | ? | ? | - | -
COC(=O)c1ccccc1NC(=O)CN1CCC(n2nnc3cc(C(F)(F)F)ccc32)CC1 | - | ? | - | - | - | - | -
Cc1cccc(C2Nc3ccccc3C(=O)N2c2ccc(F)cc2)n1 (centres undefined) | - | - | - | - | - | - | -
CCOc1ccc(C(=O)c2cc3ccc(O)cc3oc2=O)cc1 | - | -67 | - | - | - | - | -
Cc1ccc(N(C(=O)CNC(=O)c2ccco2)C(C(=O)NC2CCCC2)c2cccnc2)c(C)c1 (centres undefined) | - | -58 | - | - | - | - | -
Cc1ccc(-c2csc(N3CCN(c4cc5c(cc4Cl)nc(-c4ccncc4)n5CCN4CCCCC4)CC3)n2)cc1 | - | -64 | - | ? | - | ? | -
Cc1ccc(NC(=O)CSCc2nc(-c3ccccc3)oc2C)cc1 | . | . | . | . | . | - | .
Cc1ccc2c(CCNC(=O)CNC(=O)c3ccccc3)c[nH]c2c1 | . | . | . | . | . | - | .
COc1cc(C2CC(=O)N3CN(Cc4ccco4)CSC3=C2C#N)ccc1OCc1ccccc1 (centres undefined) | - | -59 | - | - | - | 25µM | -
CCOc1cc(/C=C2/C(=O)NN(c3cccc(Cl)c3)C2=O)ccc1O | - | ? | - | ? | - | - | .
C=CCN1C(=O)/C(=C\C=C2\N(C)c3ccccc3C2(C)C)SC1=S | ? | - | - | ? | ? | - | .
O=C(Nc1cccc2nsnc12)c1ccc(-c2cccc(Cl)c2)o1 | ? | - | - | ? | ? | ? | .
Cc1ccc(C)c(C2=NNC(=NCc3ccccc3)SC2)c1 | - | -65.5 | - | - | - | ? | -
Cc1ccccc1N1CC(C(=O)Nc2nnc(SCC(=O)Nc3nccs3)s2)CC1=O (centres undefined) | 50µM | ? | - | ? | ? | - | -
O=C(CSc1nnc(-c2ccco2)n1Cc1ccccc1)c1ccccc1 | - | - | - | - | ? | - | .
O=C(OCc1nc2ccsc2c(=O)[nH]1)c1ccco1 | . | - | - | - | - | - | .
Cc1nc2ccc(NC3=NCCCCC3)cc2s1 | - | -55 | - | - | ? | ? | -
NC(=O)c1ccsc1NC(=O)COC(=O)c1ccncc1 | . | - | - | ? | - | . | .
COc1ccc(Nc2ncccc2C(=O)NCc2ccccc2)cc1 | - | . | - | - | - | - | .
Cc1nc(Nc2nc3ccccc3o2)nc2c1CCC2 | - | - | - | - | - | - | .
NC(=S)c1cc2ccc(O)cc2oc1=O | - | -72 | - | ? | - | ? | -
O=C(NN=C1CCCCC1)c1cc(-c2cccs2)nc2ccccc12 | . | . | . | . | . | - | .
CC1(C)Cc2cccc(OCC(=O)NCCOc3ccccc3)c2O1 | - | -51 | - | - | - | - | -
NC(=O)C1CCN(c2cc(Cl)nc(N)n2)CC1 | - | -53 | - | ? | - | - | -
O=C(NCc1ccccc1)C(c1ccccc1F)n1c(=O)c(-c2ccco2)nc2ccccc21 (centres undefined) | . | -63.6 | . | . | . | ? | -
Cc1cc([N+](=O)[O-])cc2c1NC(c1ccccn1)C1CC=CC21 (centres undefined) | - | -71 | - | ? | ? | ? | -
CCOC(=O)c1cc2c(=O)n3ccccc3nc2n(Cc2ccco2)c1=NC(=O)c1cccc(C)c1 | - | . | - | ? | - | - | .
O=c1[nH]c2ccccc2c2ccc(Cl)cc12 | . | - | - | - | - | ? | .
